The record followed here is paper PMC8384837, “Expanding the binding specificity for RNA recognition by a PUF domain”.

Where a chain is given by its changes, count along the chain named.

Common to all, as to assay: yeast three-hybrid, YBZ-1, SC-Leu-His + 0.5 mM 3-AT, 4 days
What all share (conditions): tags: N-Gal4 AD-HA kept; label: inside an RPR1-promoter hybrid RNA with tandem MS2 sites; ssRNA

The target in one experiment is PUM1 PUF domain R4-TPC (Homo sapiens, UniProt Q14671 828-1176, N971T;H972P;Q975C). The gist of the method: (§1)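 Matching RNA elements and Pumilio-1 PUF domain libraries, randomized at the three base-contacting residues of every repeat, were co-expressed from a centromeric plasmid in strain YBZ-1 (LexA–MS2 coat fusion, HIS3 reporter). The repeat regions were PCR-amplified and Illumina-sequenced from cells grown four days on SC-Leu (input) or SC-Leu-His + 0.5 mM 3-AT (selection). The interaction score is the log change in variant frequency from input to selection. It is computed in log2, with a pseudocount of 1 for absent variants.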

In another experiment the target is PUM1 PUF domain R4-PHA (Homo sapiens, UniProt Q14671 828-1176, N971P;Q975A). In outline: as §1
The target in a further experiment is PUM1 PUF domain R8-RHY (Homo sapiens, UniProt Q14671 828-1176, N1122R;Y1123H;Q1126Y). The gist of the method: as §1
The target in a further experiment is PUM1 PUF domain R3-GYH (Homo sapiens, UniProt Q14671 828-1176, C935G;R936Y;Q939H). The gist of the method: as §1
The target of a further experiment is PUM1 PUF domain R2-RRG (Homo sapiens, UniProt Q14671 828-1176, N899R;Y900R;Q903G). The gist of the method: as §1
The target in a further experiment is PUM1 PUF domain R5-QCH (Homo sapiens, UniProt Q14671 828-1176, C1007Q;R1008C;Q1011H). The gist of the method:
as §1

The target in the next experiment is PUM1 PUF domain R7-KWR (Homo sapiens, UniProt Q14671 828-1176, S1079K;N1080W;E1083R). The gist of the method: as §1
Another experiment concerns the target PUM1 PUF domain R7-LWG (Homo sapiens, UniProt Q14671 828-1176, S1079L;N1080W;E1083G). In outline:
as §1

The target of a further experiment is PUM1 PUF domain R4-AMC (Homo sapiens, UniProt Q14671 828-1176, N971A;H972M;Q975C). The gist of the method:
as §1

Another experiment addresses PUM1 PUF domain R5-KRW (Homo sapiens, UniProt Q14671 828-1176, C1007K;Q1011W). In outline: as §1
In the next experiment the target is PUM1 PUF domain R5-KCV (Homo sapiens, UniProt Q14671 828-1176, C1007K;R1008C;Q1011V). In outline: as §1
The next experiment addresses PUM1 PUF domain R5-FRG (Homo sapiens, UniProt Q14671 828-1176, C1007F;Q1011G). In outline: as §1
The target in another experiment is PUM1 PUF domain R7-GIR (Homo sapiens, UniProt Q14671 828-1176, S1079G;N1080I;E1083R). In outline:
as §1

A further experiment deals with PUM1 PUF domain R5-RFM (Homo sapiens, UniProt Q14671 828-1176, C1007R;R1008F;Q1011M). In outline: as §1
The next experiment addresses PUM1 PUF domain R3-TRG (Homo sapiens, UniProt Q14671 828-1176, C935T;Q939G). In outline:
as §1

The target of the next experiment is T1, PUM1 PUF domain R6-VYQ (Homo sapiens, UniProt Q14671 828-1176, N1043V).
T1 sequence: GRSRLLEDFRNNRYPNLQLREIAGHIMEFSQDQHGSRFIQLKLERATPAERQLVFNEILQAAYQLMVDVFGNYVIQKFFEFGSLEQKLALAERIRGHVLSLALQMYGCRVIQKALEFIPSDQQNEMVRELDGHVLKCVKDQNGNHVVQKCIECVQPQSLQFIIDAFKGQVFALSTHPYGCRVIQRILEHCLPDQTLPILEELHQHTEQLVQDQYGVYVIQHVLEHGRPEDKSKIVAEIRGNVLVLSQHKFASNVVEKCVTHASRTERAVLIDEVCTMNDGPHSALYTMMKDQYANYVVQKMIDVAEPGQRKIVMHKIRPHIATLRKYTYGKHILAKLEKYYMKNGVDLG
The gist of the method: as §1

For another experiment, the target named is PUM1 PUF domain R4-DHG (Homo sapiens, UniProt Q14671 828-1176, N971D;Q975G). In outline:
as §1

A further experiment has as its target T2, PUM1 PUF domain R6-VWL (Homo sapiens, UniProt Q14671 828-1176, N1043V;Y1044W;Q1047L).
T2 sequence: T1 sequence with Y217W, Q220L
The gist of the method:
as §1

The target of the next experiment is T3, PUM1 PUF domain R6-LWL (Homo sapiens, UniProt Q14671 828-1176, N1043L;Y1044W;Q1047L).
T3 sequence: T1 sequence with V216L, Y217W, Q220L
In outline:
as §1

In another experiment the target is PUM1 PUF domain R5-PRI (Homo sapiens, UniProt Q14671 828-1176, C1007P;Q1011I). In outline: as §1

On to “GGCUAGAACUAGUGGAUCCCCCGGCGCCCGGCGGCUCGAGCCCGGGUAAGUGUAUAUAGUCUGCAUGCCGCCGGGCGCCAUGCCUGCAGGUCGACUCUAGAAAACAUG”, for which the figures for the binding signal in the experiment with PUM1 PUF domain R4-TPC and in the experiment with PUM1 PUF domain R4-PHA were 5.59 log2 enrichment (interaction score) and 6.34 log2 enrichment (interaction score), respectively.

As for “GGCUAGAACUAGUGGAUCCCCCGGCGCCCGGCGGCUCGAGCCCGGGUAAGCGUAAAUAGUCUGCAUGCCGCCGGGCGCCAUGCCUGCAGGUCGACUCUAGAAAACAUG”, the binding signal with PUM1 PUF domain R8-RHY is 4.97 log2 enrichment (interaction score).

For the sequence “GGCUAGAACUAGUGGAUCCCCCGGCGCCCGGCGGCUCGAGCCCGGGUAAGUGUAAUUAGUCUGCAUGCCGCCGGGCGCCAUGCCUGCAGGUCGACUCUAGAAAACAUG”, the binding signal with PUM1 PUF domain R3-GYH is 2.58 log2 enrichment (interaction score).

Take “GGCUAGAACUAGUGGAUCCCCCGGCGCCCGGCGGCUCGAGCCCGGGUAAGUGUAAAGAGUCUGCAUGCCGCCGGGCGCCAUGCCUGCAGGUCGACUCUAGAAAACAUG”: in the experiment with PUM1 PUF domain R2-RRG, the binding signal is 2.19 log2 enrichment (interaction score).

For the sequence “GGCUAGAACUAGUGGAUCCCCCGGCGCCCGGCGGCUCGAGCCCGGGUAAGUGUGAAUAGUCUGCAUGCCGCCGGGCGCCAUGCCUGCAGGUCGACUCUAGAAAACAUG”, in the experiment with PUM1 PUF domain R5-QCH, the binding signal was 3.31 log2 enrichment (interaction score).

As for “GGCUAGAACUAGUGGAUCCCCCGGCGCCCGGCGGCUCGAGCCCGGGUAAGUAUAAAUAGUCUGCAUGCCGCCGGGCGCCAUGCCUGCAGGUCGACUCUAGAAAACAUG”, in the experiment with PUM1 PUF domain R7-KWR, the binding signal is 2.7 log2 enrichment (interaction score).

For “GGCUAGAACUAGUGGAUCCCCCGGCGCCCGGCGGCUCGAGCCCGGGUAAGUCUAAAUAGUCUGCAUGCCGCCGGGCGCCAUGCCUGCAGGUCGACUCUAGAAAACAUG”, the binding signal was 2.65 log2 enrichment (interaction score) with PUM1 PUF domain R7-LWG and 5.09 log2 enrichment (interaction score) with PUM1 PUF domain R7-KWR.

With “GGCUAGAACUAGUGGAUCCCCCGGCGCCCGGCGGCUCGAGCCCGGGUAAGUGUACAUAGUCUGCAUGCCGCCGGGCGCCAUGCCUGCAGGUCGACUCUAGAAAACAUG”, the binding signal with PUM1 PUF domain R4-TPC was 5.9 log2 enrichment (interaction score); with PUM1 PUF domain R4-PHA, 5.37 log2 enrichment (interaction score); with PUM1 PUF domain R4-AMC, 2.52 log2 enrichment (interaction score).

As to “GGCUAGAACUAGUGGAUCCCCCGGCGCCCGGCGGCUCGAGCCCGGGUAAGUGUCAAUAGUCUGCAUGCCGCCGGGCGCCAUGCCUGCAGGUCGACUCUAGAAAACAUG”, the binding signal in the experiment with PUM1 PUF domain R5-KRW was 2.58 log2 enrichment (interaction score); with PUM1 PUF domain R5-KCV it was 2.63 log2 enrichment (interaction score); with PUM1 PUF domain R5-FRG it was 2.42 log2 enrichment (interaction score).

On to “GGCUAGAACUAGUGGAUCCCCCGGCGCCCGGCGGCUCGAGCCCGGGUAAGUUUAAAUAGUCUGCAUGCCGCCGGGCGCCAUGCCUGCAGGUCGACUCUAGAAAACAUG”, for which the figures for the binding signal with PUM1 PUF domain R7-LWG and with PUM1 PUF domain R7-GIR were 5.68 log2 enrichment (interaction score) and 3.02 log2 enrichment (interaction score), respectively.

With “GGCUAGAACUAGUGGAUCCCCCGGCGCCCGGCGGCUCGAGCCCGGGUAAGUGUUAAUAGUCUGCAUGCCGCCGGGCGCCAUGCCUGCAGGUCGACUCUAGAAAACAUG”, the binding signal with PUM1 PUF domain R5-RFM was 4.36 log2 enrichment (interaction score); with PUM1 PUF domain R5-KCV, 1.51 log2 enrichment (interaction score); with PUM1 PUF domain R5-FRG it was 2.88 log2 enrichment (interaction score).

For “GGCUAGAACUAGUGGAUCCCCCGGCGCCCGGCGGCUCGAGCCCGGGUAAGUGUAAAUAGUCUGCAUGCCGCCGGGCGCCAUGCCUGCAGGUCGACUCUAGAAAACAUG”, the binding signal with PUM1 PUF domain R3-TRG is 3.15 log2 enrichment (interaction score); in the experiment with PUM1 PUF domain R6-VYQ it was 4.06 log2 enrichment (interaction score); in the experiment with PUM1 PUF domain R4-TPC, 4.17 log2 enrichment (interaction score); in the experiment with PUM1 PUF domain R5-RFM it was 1.2 log2 enrichment (interaction score); with PUM1 PUF domain R4-DHG, 3.07 log2 enrichment (interaction score); in the experiment with PUM1 PUF domain R6-VWL it was 4.01 log2 enrichment (interaction score). Moreover, the binding signal with PUM1 PUF domain R6-LWL is 3.89 log2 enrichment (interaction score); in the experiment with PUM1 PUF domain R4-PHA, 6.46 log2 enrichment (interaction score); in the experiment with PUM1 PUF domain R5-PRI, 4.45 log2 enrichment (interaction score); in the experiment with PUM1 PUF domain R4-AMC it was 3.21 log2 enrichment (interaction score).
